High-throughput results from PubChem BioAssay.
TDP1 cell CPT – DT40-hTDP1 cell growth loss with CPT; chicken DT40 Tdp1-/-;hTDP1 cells + 20 nM CPT, ATP luminescence, 48 h; AID 686979; Potency, µM (series often up to 46.2 µM), inactives show at the highest dose activity change, negative = growth inhibition, hits mostly inhibitors; 420,000 compounds, 12% hits; note: potency is the fitted concentration of half-maximal effect; nearly all actives have a fitted effect of over 55% in size
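Cell growth measured by CellTiter-Glo luminescence after a minimum 48 h, 37 C compound exposure with 20 nM CPT in Tdp1-knockout DT40 cells stably expressing hTDP1, seeded 400/well; qHTS titration format.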
IL-1B inflam inh – inflammasome signaling inhibition, IL-1 beta readout; THP-1 LPS/ATP IL-1B secretion, AlphaLISA, 16 h; stronger effect = lower value; activity change, % at 57.5 µM; 360,000 compounds, 4.7% hits; in the data active = activity change below about -50%; inconclusive = mostly about -30% to -49%
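Secreted IL-1B measured by AlphaLISA bead assay after 16 h compound exposure of THP-1 cells; compounds (final up to 57.5 uM) added 1 h before LPS (250 ng/mL) and ATP (1.25 mM) stimulation; lower signal means less secretion.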
HT1080-NT tox – kills 2HG-producing HT-1080-NT fibrosarcoma cells; 360,000 compounds, 1.6% hits; AID 686970; HT-1080-NT fibrosarcoma viability, CellTiter-Glo ATP luminescence, 48 h; Potency, µM (highest dose often 46.1 µM), for the others: top-dose activity, negative = less viability, usual class: cytotoxic;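 note: NT is the 2HG producing partner of a matched IDH1 knockdown line; potency is the fitted concentration of half-maximal effect; 0% = DMSO-treated cells and -100% = media-only wells without cells; nearly all actives have a fitted effect of over 55% in size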
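Viability by CellTiter-Glo luminescence after 48 h compound exposure at 37C of HT-1080-NT cells (750/well, RPMI, 5% FBS). % activity scaled between DMSO wells and medium-only wells, then curve-fitted and categorized by curve class.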
HT1080 IDH1KD tx – toxicity to HT-1080 IDH1 knockdown cells (counter line) | HT-1080 IDH1 knockdown viability, ATP luminescence, 48 h | Potency, µM (doses to about 46.1 µM), without a hit: at the highest dose activity, negative = toxicity, actives largely listed as cytotoxic | 360,000 compounds, 2% hits | AID 686971;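 note: potency is the fitted concentration of half-maximal effect; 0% = DMSO wells and -100% = cell-free medium wells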
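In this qHTS, HT-1080 cells depleted of IDH1 are exposed for 48 h at 37 °C to compound titrations. Toxicity is scored from CellTiter-Glo luminescence, with DMSO as full viability and medium alone as none.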
TDP1 cell noCPT – qHTS for Inhibitors of human tyrosyl-DNA phosphodiesterase 1 (TDP1): qHTS in cells in absence of CPT; DT40 Tdp1-/- hTDP1 cells, no CPT, ATP luminescence, 48 h; Potency, µM (top dose mostly 46.2 µM), inactives show top-dose activity change, negative = growth inhibition, usual class: inhibitors; 420,000 compounds, 15% hits; note: potency is the fitted concentration of half-maximal effect; nearly all actives have a fitted effect of over 55% in size
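Cells were dispensed at 400 per well, compounds added by pin tool, plates incubated ≥48 hr at 37 °C, then CellTiter-Glo added for 30 min at room temperature before luminescence reading. Line: DT40 Tdp1-/- complemented with hTDP1; camptothecin omitted.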
* marks the source's active call; other numbers are inactive results; u = inconclusive; x = no result given; [ ] = another dose, or the depositor's remark. The list is not random: actives were taken first. Their share in the collection is about 19%. Unless noted, calls come from the whole dose curve; as a rule, active = well fitted curve in the direction sought with a large enough effect; inconclusive = small, poorly fitted or top-dose-only effect, or another doubt; inactive = no such curve, though single readings can be large; an effect the other way counts as inactive or inconclusive. Unless noted, % is set by controls: 0 for no effect and ±100 for the full control effect.

SMILES	TDP1 cell CPT	IL-1B inflam inh	HT1080-NT tox	HT1080 IDH1KD tx	TDP1 cell noCPT
CN(CC(=O)Nc1ccc(Cl)c(C(F)(F)F)c1)C(=O)c1cccc2cccnc12	u	-26	0%	-4%	23µM*
COc1ccccc1/C=C/C(=O)Nc1nc2n(n1)C(c1ccc(F)cc1)C=C(c1ccccc1)N2 (configuration not stated)	10µM*	x	x	x	4.6µM*
Cc1nn(C)c(C)c1NC(=O)COc1ccc(F)cc1Br	u	3	13µM*	-11%	13µM*
NC(=Nc1ccccc1)N(c1ccccc1)c1ccccc1	u	6	-1%	-17%	13µM*
CCOC(=O)C1=C(C)NC(=O)NC1c1c(OC)ccc2ccccc12 (configuration not stated)	-10%	51	1%	1%	-13%
COc1cccc(CC(=O)OC(C)C(=O)Nc2ncc(Cl)cc2Cl)c1 (configuration not stated)	-20%	-5	0%	-7%	-10%
CC(=O)Nc1nc(COc2ccccc2)cs1	-10%	-5	11%	18%	-19%
CCC(C(=O)NCc1ccco1)N(C(=O)CNS(=O)(=O)c1ccc(C)cc1)c1ccccc1F (configuration not stated)	-22%	-3	-2%	0%	u
Cc1cccnc1Nc1nc(-c2ccc(O)c(O)c2)cs1	3.3µM*	0	-29%	-22%	3.7µM*
CCC(C)(C)C1CCc2[nH]nc(C(=O)NN)c2C1 (configuration not stated)	-22%	-18	-15%	u	u
CC(C(=O)N1CCCCCC1)c1ccc([N+](=O)[O-])cc1 (configuration not stated)	2%	23	-5%	-6%	u
COc1cccc2cc(-c3nnc(Nc4c(F)cccc4F)s3)c(=O)oc12	1%	x	x	x	3%
Cc1nnc(SCC(=O)NC2CCCCC2)s1	4%	0	-7%	-2%	-10%
Cc1cccnc1C(NC(=O)C1CCN(CCCOc2ccccc2)CC1)c1ccc(F)cc1 (configuration not stated)	u	-17	-9%	-5%	u
COc1ccc(CCNC(=O)c2nnn(CC(=O)Nc3cccc(F)c3)c2N)cc1OC	4%	-98*	-17%	-12%	-1%
Cc1cc(C)cc(NC(=O)COC(=O)Cc2ccccc2F)c1	1%	2	10%	3%	-13%
Cc1cccc(Nc2c3c(nc4ccccc24)CCC3)c1	15µM*	x	15µM*	21µM*	18µM*
Cc1cccc(Cn2c(NCC(C)O)nc3c2c(=O)n(C)c(=O)n3C)c1 (configuration not stated)	12µM*	-11	-6%	-12%	10µM*
Cc1ccc(Cn2c(=O)n(C)c(=O)c3sccc32)cc1	u	17	1%	4%	u
Cc1cc(N2CCCC2=O)cc(C)c1S(=O)(=O)NCCOc1ccccc1	8.2µM*	u	u	6%[9.24 µM]	u
O=C(CN1C(=O)c2cccnc2Oc2ccc(Cl)cc21)NC1CCCCCC1	-14%	0	-3%	-13%	-1%
CCc1ccc(NC2CC(=O)N(CCc3ccc(OC)c(OC)c3)C2=O)cc1 (configuration not stated)	u	2	-14%	-7%	23µM*
Cc1ccc(-c2onc(C)c2C)cc1S(=O)(=O)N1CCOc2ccc(Cl)cc21	u	x	x	x	15µM*
COc1ccc(CN(C)CCCn2cnc(C(=O)Nc3ccc(C)c(C)c3)n2)cc1OC	-27%	-11	-4%	-4%	u
COc1ccc(CCN2C(=O)CC(Nc3ccc(N4CCOCC4)cc3)C2=O)cc1OC (configuration not stated)	0%	-4	1%	7%	2.3µM*
SMILES	TDP1 cell CPT	IL-1B inflam inh	HT1080-NT tox	HT1080 IDH1KD tx	TDP1 cell noCPT
COc1ccc(-c2nc(NC(=O)CSc3nnc(C)s3)ns2)cc1	u	-19	0%	-7%	u
CSC1=NCCN1C(=O)c1ccc(S(=O)(=O)N2CCCCC2)cc1	u	6	2%	0%	u
CCOC(=O)c1c(-c2ccccc2)nc2c(C)cccn12	15µM*	11	8%	17%	16µM*
CC(C)(O[C@@H]1O[C@H](CO)[C@@H](O)[C@H](O)[C@H]1O)[C@@H]1CC=C(C(=O)O)CC1	12%	0	22%	11%	-5%
Cc1onc(-c2ccccc2)c1C(=O)OCCOc1ccc([N+](=O)[O-])cc1[N+](=O)[O-]	u	-24	-27%	u	21µM*
CN(C)CCCN(C(=O)c1ccco1)c1nc2c(F)cc(F)cc2s1	u	-25	-29%	-18%	21µM*
COc1ccc(C(=O)/C=C/C(=O)N(CC(=O)NC2CCCCC2)Cc2ccccc2)c(O)c1	1.5µM*	-100*	3.7µM*	3.7µM*	2.1µM*
CCOC(=O)c1[nH]c2ccc(Br)cc2c1NC(=O)CCN1CCC(C)CC1	u	-15	u	u	18µM*
COc1cccc(OC)c1C(=O)NCCc1ccccc1	-3%	25	-2%	-2%	-3%
Cc1ccc(C)c(NC(=O)N2CCN(c3nnc(C)c4c(C)n(-c5ccccc5)nc34)CC2)c1	-12%	x	x	x	-3%
Cc1ccc(C(=O)c2ccccc2C(=O)OCC(=O)Nc2ccc(SC(F)F)cc2)cc1	u	-26	-16%	u	18µM*
COc1cc(NC(=O)C(CCS(C)(=O)=O)N2Cc3ccccc3C2=O)cc(OC)c1OC (configuration not stated)	11%	x	x	x	26%
C=CCn1c(C)cc(C(=O)CSc2nc3ccccc3[nH]2)c1C	21µM*	-65*	4%	u	9.2µM*
Cc1ccccc1OCC(O)CNC1CCC(NCC(O)COc2ccccc2C)CC1 (configuration not stated)	3.7µM*	-98*	2.9µM*	2.3µM*	2.3µM*
COc1ccc(-c2cc3nc(C)c(C)c(N4CCN(C(=O)c5ccoc5)CC4)n3n2)cc1	u	2	-9%	-6%	18µM*
O=C(NNc1ccc([N+](=O)[O-])cc1)Nc1ccccc1	1%	-5	-4%	-6%	u
COc1ccc(-c2csc3ncnc(N4CCN(S(=O)(=O)c5cccc(C(F)(F)F)c5)CC4)c23)cc1	u	30	5%	4%	u
